# High-throughput results: PubChem BioAssay, The Scripps Research Institute Molecular Screening Center
# PAFAH1B2 FP inh: PAFAH1B2 (human) inhibition; 340,000 tested, 1.2% active; P68402; inhibition, % at 3.39 µM; recombinant PAFAH1B2, FP-rhodamine activity probe, fluorescence polarization;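 active = inhibition above the mean of all tested compounds plus 3 SD, cut at about 24% in these data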
# PAFAH1B3 FP inh: blocks human PAF acetylhydrolase 1B catalytic subunit 3. Q15102. recombinant PAFAH1B3, FP-rhodamine probe, fluorescence polarization. inhibition, % at 3.39 µM. 340,000 tested, 0.28% active;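 active = inhibition above the screen-wide average of all tested compounds plus 3 SD, cut at about 25% in these data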
# Target sequence (Q15102 whole entry, looked up): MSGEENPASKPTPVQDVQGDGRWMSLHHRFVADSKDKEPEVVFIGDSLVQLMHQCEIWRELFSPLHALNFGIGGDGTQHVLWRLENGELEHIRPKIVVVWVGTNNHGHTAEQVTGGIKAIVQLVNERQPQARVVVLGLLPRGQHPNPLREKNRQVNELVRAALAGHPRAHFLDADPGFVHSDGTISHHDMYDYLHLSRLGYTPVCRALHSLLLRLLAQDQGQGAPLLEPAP
# PP1 inh: counter-screen for PP5 inhibitors: inhibitors of human PP1-alpha | P62136 | purified PP1alpha, OMFP fluorescence | inhibition, % at 6.7 µM | 320,000 tested, 0.9% active;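 active = inhibition above the mean inhibition of all tested compounds plus 3 SD, computed separately for each screening campaign, cut at about 15% in these data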
# Target sequence (P62136 whole entry, looked up): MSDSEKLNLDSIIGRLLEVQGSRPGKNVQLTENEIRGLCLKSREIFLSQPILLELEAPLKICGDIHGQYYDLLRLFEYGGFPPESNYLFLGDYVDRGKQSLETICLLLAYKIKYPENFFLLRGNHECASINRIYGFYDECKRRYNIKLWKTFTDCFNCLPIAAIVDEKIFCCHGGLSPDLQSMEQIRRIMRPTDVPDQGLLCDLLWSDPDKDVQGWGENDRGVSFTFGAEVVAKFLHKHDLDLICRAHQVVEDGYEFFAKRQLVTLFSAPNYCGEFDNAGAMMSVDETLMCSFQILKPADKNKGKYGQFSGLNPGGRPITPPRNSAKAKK
# pPAFAH inh: inhibitors of human plasma PAF acetylhydrolase (pPAFAH) | recombinant pPAFAH, FP-rhodamine probe fluorescence polarization | inhibition, % at 3.39 µM | 330,000 tested, 1.5% active | AID 463082;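 active = inhibition above the mean inhibition across the screen plus 3 SD, cut at about 25% in these data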;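 note: inhibitors block binding of the rhodamine activity-based probe so polarization drops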
# PP5 inh: inhibitors of human protein phosphatase 5 (PP5). purified PP5c, OMFP substrate fluorescence. inhibition, % at 6.7 µM. P53041. AID 1987. 320,000 tested, 0.18% active;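 active = inhibition above the campaign's mean inhibition across all tested compounds plus 3 SD, cut at about 9.5% in these data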
# PAFAH2 FP inh: inhibitors of human PAFAH2. recombinant PAFAH2, FP-rhodamine activity probe, fluorescence polarization. 340,000 tested, 0.99% active. inhibition, % at 3.39 µM;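 active = inhibition above the mean over all tested compounds plus 3 SD, cut at about 30% in these data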;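 note: inhibitors block probe labeling of enzyme so polarization drops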
# PP1 inh confirm: confirmation of human PP1 phosphatase inhibitors; shares compounds with PP1 inh; purified PP1alpha, OMFP substrate fluorescence; inhibition, % at 6.7 µM; 1,900 tested, 52% active;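 active = mean PP1 inhibition above a set limit taken from the earlier primary screen, cut at about 15% in these data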
# PP5 inh counter: PP5 phosphatase inhibition, counter-screen for PP1 inhibitors; 1,900 tested, 4% active; purified PP5c, OMFP fluorescence; shares compounds with PP1 inh; AID 2360; inhibition, % at 6.7 µM;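 active = mean PP5 inhibition over triplicate wells above about 9.5% taken from the earlier PP1 screen, limit read from the data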
# pPAFAH confirm: confirmation of human plasma PAF acetylhydrolase (pPAFAH) inhibitors | shares compounds with pPAFAH inh | recombinant pPAFAH, FP-Rh probe fluorescence polarization | inhibition, % at 3.39 µM | 2,300 tested, 72% active;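 active = mean inhibition of the triplicate above the hit cutoff set for the earlier primary screen, cut at about 25% in these data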
# PAFAH2 FP conf: confirmation of human PAFAH2 inhibitors; shares compounds with PAFAH2 FP inh; recombinant PAFAH2, FP-rhodamine activity probe, fluorescence polarization; inhibition, % at 3.39 µM; 2,300 tested, 65% active; AID 493030;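 active = mean inhibition over three repeats above a set limit taken from the earlier primary screen, cut at about 30% in these data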;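 note: inhibitor blocks binding of rhodamine activity probe so polarization falls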
# PAFAH1B3 conf FP: confirmation of human PAFAH1B3 inhibitors; 390 tested, 30% active; recombinant PAFAH1B3, FP-Rh activity-based probe, fluorescence polarization; inhibition, % at 3.39 µM; shares compounds with PAFAH1B3 FP inh;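 active = average inhibition over triplicate runs above the hit cutoff set in the earlier primary screen, cut at about 25% in these data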
# Numbers stand for hits; i = inactive; nt = no result shown. The list is not random: actives were taken first. Their share in the collection is about 3.4%.
SMILES,PAFAH1B2 FP inh,PAFAH1B3 FP inh,PP1 inh,pPAFAH inh,PP5 inh,PAFAH2 FP inh,pPAFAH confirm,others
CCOc1ccc(NC(=O)OCCN2CCN(CCc3ccccc3)C(C)C2)cc1 (stereo unspecified),i,i,nt,nt,nt,i,nt,
CCN(CC)c1ccc(/C=N/NC(=O)Cc2nnc(NC(=O)Nc3ccccc3)s2)cc1,i,35,20,i,i,i,nt,PP1 inh confirm=25;PP5 inh counter=i;PAFAH1B3 conf FP=26
CNC(=O)COC(=O)c1ccc(-c2nc3ccccc3s2)s1,i,i,i,i,i,i,nt,
N#C/C(=C\c1cc(O)c(O)c(O)c1)C(N)=O,i,i,i,42,i,i,i,
CC[C@H](C)[C@H](NC(=O)c1ccccc1)C(=O)NC(CC(=O)O)c1ccc(F)cc1 (stereo partly specified),i,i,i,i,i,i,nt,
O=C1Cc2cc(O)ccc2O1,i,i,nt,nt,nt,i,nt,
CCCCn1c(=O)[nH]c(=O)c2c1nc(-c1ccccc1F)n2Cc1ccccc1OC,i,i,i,i,i,i,nt,
O=C(/C=C/c1ccco1)NC(=S)Nc1cccc(-c2nc3ccccc3s2)c1,i,i,24,i,i,i,nt,PP1 inh confirm=i;PP5 inh counter=i
S=c1[nH]nc(-c2cc3c(s2)-c2ccccc2CC3)o1,i,i,i,38,i,i,62,
C=CCOc1ccc(/C=N/NC(=O)CC(=O)NC2CCCCC2)cc1,i,i,i,i,i,i,nt,
CCc1ccc(CNC(=O)Cc2ccc(NC(=O)C3=C(C)OCCS3)cc2)cc1,i,i,i,36,i,i,i,
CCCC[n+]1c2ccccc2cc2ccccc21,i,27,22,i,i,i,nt,PP1 inh confirm=19;PP5 inh counter=i;PAFAH1B3 conf FP=35
C=CCn1c(CCc2cc(C(C)(C)C)c(O)c(C(C)(C)C)c2)n[nH]c1=S,i,i,i,i,i,i,nt,
O=C(Nc1ccc(N2CCCC2)cc1)c1cc(Br)ccc1Cl,i,i,33,47,i,i,i,PP1 inh confirm=i;PP5 inh counter=i
O=C(Nc1cc2cccc([N+](=O)[O-])c2oc1=O)c1cccs1,i,i,i,i,i,i,nt,
CSCC[C@H](NC(=O)Cc1ccc(Cl)cc1)C(=O)N1CCC2(CC1)NCCc1[nH]cnc12,i,i,i,i,i,i,nt,
COc1ccc(C2/C=C\CN(Cc3ccc(N(C)C)cc3)CC(=O)N2Cc2ccc(F)cc2)cc1 (stereo unspecified),i,i,i,i,i,i,nt,
O=C(CN1C(=O)NC2(CCCC2)C1=O)OCCOc1cccc(Cl)c1,i,i,18.1,i,i,i,nt,PP1 inh confirm=i;PP5 inh counter=i
CC1(C)C=C2C(=NN(c3ccccc3)C(N)=C2C#N)CO1,i,44,33,i,i,i,nt,PP1 inh confirm=i;PP5 inh counter=59;PAFAH1B3 conf FP=51
N#CC1=C(N)SC(N)=C(C#N)C1c1ccc(C(F)(F)F)cc1,nt,nt,39,i,i,nt,nt,PP1 inh confirm=i;PP5 inh counter=i
Cc1ccc(S(=O)(=O)N2CCCCC2)cc1NC(=O)c1nn(C)c(=O)c2ccccc12,i,i,nt,nt,nt,i,nt,
CC(=O)N1CCN(C(=O)COC(=O)c2ccc(S(C)(=O)=O)cc2)CC1,i,i,nt,i,nt,i,nt,
Cc1cccc(-c2oc3ccc(-c4ccc5c(c4)OCO5)cc3c2C(=O)OCc2ccc(O)cc2)c1,i,i,i,i,i,i,nt,
CCOc1ccc(NC(=O)CN(C)C(=O)c2ccccc2SCc2c(C)noc2C)cc1OCC,i,i,i,i,i,i,nt,
COc1ccc(C2CC(c3ccccc3)=NN2C(=O)COC(=O)c2cc(S(=O)(=O)N3CCOCC3)ccc2Cl)cc1 (stereo unspecified),i,i,20,i,i,31,nt,PP1 inh confirm=i;PP5 inh counter=i;PAFAH2 FP conf=i
SMILES,PAFAH1B2 FP inh,PAFAH1B3 FP inh,PP1 inh,pPAFAH inh,PP5 inh,PAFAH2 FP inh,pPAFAH confirm,others
O=C(O)CCCN1C(=O)/C(=C\c2ccccc2OCc2ccccc2)SC1=S,i,i,18.5,29.0,i,i,nt,PP1 inh confirm=i;PP5 inh counter=i
CN(C(=O)c1cccc(S(=O)(=O)N2CCOCC2)c1)c1c(N)n(Cc2ccccc2)c(=O)[nH]c1=O,i,i,i,i,i,i,nt,
Cc1ccc(C(C)C)c(OCc2ccc(C(=O)N/N=C/c3cccc(O)c3O)cc2)c1,i,33,23,54,i,i,52,PP1 inh confirm=18;PP5 inh counter=i;PAFAH1B3 conf FP=i
COCCN1C(=O)Cc2c1nc(N)c1c(N)nc(N3CCN(c4ccc(F)cc4)CC3)c(C#N)c21,i,i,19.0,i,i,i,nt,PP1 inh confirm=i;PP5 inh counter=i
CCCCn1cc(S(=O)(=O)c2ccccc2)c(=O)c2cc(C)ccc21,i,i,i,i,i,i,nt,
O=C(Nc1nc(-c2ccccn2)cs1)c1ncc(Cl)c(Cl)c1Cl,i,i,37,i,i,i,nt,PP1 inh confirm=41;PP5 inh counter=i
Cc1ccccc1N1CCN(c2ccccc2NC(=O)/C=C\C(=O)O)CC1,i,i,nt,nt,nt,i,nt,
COCCCC1CCN(C(=O)C2CCC(=O)N(Cc3cccc(F)c3)C2)CC1 (stereo unspecified),i,i,i,i,i,i,nt,
CCNC(=O)CSC1=N/C(=C\c2ccc(O)c(OCC)c2)C(=O)N1c1ccc(OC(F)F)cc1,i,i,18,i,i,i,nt,PP1 inh confirm=19;PP5 inh counter=i
Cc1ccc(C(=O)N2CCN(Cc3ccccc3)CC2)o1,i,i,i,i,i,i,nt,
CCN(CC(=O)NCc1cccs1)S(=O)(=O)c1ccc([N+](=O)[O-])cc1,i,i,i,i,i,i,nt,
CCCCCn1c(SCC2CCCO2)nc2cc(C(=O)N3CCC(C(N)=O)CC3)ccc2c1=O (stereo unspecified),i,i,i,42,i,i,i,
Oc1[nH]c2ccccc2c1N=Nc1ccccc1,i,i,i,i,i,i,nt,
Cc1cc2c(C)nc(N/N=C/c3ccc([N+](=O)[O-])cc3)nc2o1,i,i,18.0,i,i,i,nt,PP1 inh confirm=33.1;PP5 inh counter=i
COc1cc2c(cc1OC)-c1cc(NCc3ccccn3)nc(=O)n1CC2,i,i,20,i,i,31,nt,PP1 inh confirm=21;PP5 inh counter=i;PAFAH2 FP conf=i
O=c1cc(-c2ccco2)nc(SCc2cccc(Cl)c2)[nH]1,i,i,18,i,i,32,nt,PP1 inh confirm=i;PP5 inh counter=i;PAFAH2 FP conf=i
Cc1ccccc1NC(=O)CN1C(=O)N/C(=C\c2ccccc2OCc2ccc(C(=O)O)cc2)C1=O,i,i,18,i,i,i,nt,PP1 inh confirm=16;PP5 inh counter=i
O=c1c(O)cccc2cc(O)c(O)c(O)c12,35,42,21,94,i,87,88,PP1 inh confirm=i;PP5 inh counter=i
CCC[n+]1c2ccccc2cc2ccccc21,i,i,25,i,i,i,nt,PP1 inh confirm=20;PP5 inh counter=i
CC(C)c1ccc(NC(=O)C2CSC3(C)CCC(=O)N23)cc1 (stereo unspecified),i,i,i,i,i,i,nt,
